Experimental findings from PubChem BioAssay (NCATS) are described below.

The subject of one experiment is CRL-7250. Nature of the experiment: Cytotoxic Profiling of Annotated Libraries Using Quantitative High-Throughput Screening (AID 1296008). Further: nearly all actives have a fitted effect of over 60% in size. Further: potency means the concentration at half of the fitted maximal effect. On max response: on the % scale 0 is the no-effect control and ±100 the full control effect. Particulars: Five cell lines viability, CellTiter-Glo ATP luminescence, 48-72 h; max response: hits give low values. Summed up:
(§1)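 Cytotoxicity was measured as CellTiter-Glo ATP luminescence, read after 10 min at room temperature. Compound treatment of the cells lasted 48 or 72 hr at 37 degrees Celsius in a qHTS format.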
(In general: In ATP-based viability assays light output follows the ATP content of the culture.)

Experiment [1] deals with HaCat. Described as above. As to conditions: Five cell lines viability, CellTiter-Glo ATP luminescence, 48-72 h; max response: hits give low values. Summed up: as §1
The test system of experiment [2] is NIH3T3. The experiment is described as above. As to conditions: Five cell lines viability, CellTiter-Glo ATP luminescence, 48-72 h; max response: hits give low values. Summed up:
as §1

Experiment [3] relates to HACAT. Description: qHTS assay to identify novel small-molecules to repurpose for Merkel cell carcinoma treatment (AID 1296009). Further: nearly all actives have a fitted effect of over 60% in size. As to conditions: MCC and control cell lines, CellTiter-Glo viability, 72 h; at 44.8 µM (top of the series) unless noted. Summed up: (§2)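 72 hr, 37 degree celsius; NPC 8-pt / MIPE 11-pt dose response; compound pinned in DMSO; CellTiter-Glo, 10 min RT, luminescence; normalized to no-cell and DMSO controls.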
In general terms: In qHTS, concentration-response curves come from the screen itself.

The next experiment deals with C33A. Description: Primary qHTS to identify gynecologic anti-cancer compounds using libraries of approved drugs and bioactive compounds (AID 1345084). Further: nearly all actives have a fitted effect of over 55% in size. Further: potency means the concentration at half of the fitted maximal effect. Particulars: Gynecologic cancer cell panel viability, ATPlite luminescence, 48 h; series mostly up to 57.5 µM. An outline of the steps: (§3)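 Five-concentration response, 48 h; readout is ATP-driven luciferase luminescence.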

A further experiment deals with CAOV3. Described as above. Particulars: Gynecologic cancer cell panel viability, ATPlite luminescence, 48 h; series mostly up to 57.5 µM. Summed up: as §3
The next experiment deals with CASKI. The description is as above. As to conditions: Gynecologic cancer cell panel viability, ATPlite luminescence, 48 h; series mostly up to 57.5 µM. An outline of the steps:
as §3

In another experiment the test system is Es-2. Described as above. Particulars: Gynecologic cancer cell panel viability, ATPlite luminescence, 48 h; series mostly up to 57.5 µM. An outline of the steps: as §3
Another experiment deals with HeLa. Described as above. As to conditions: Gynecologic cancer cell panel viability, ATPlite luminescence, 48 h; series mostly up to 57.5 µM. An outline of the steps:
as §3

In another experiment the test system is Hek293T. Described as above. Particulars: Gynecologic cancer cell panel viability, ATPlite luminescence, 48 h, control line for the selectivity index; series mostly up to 57.5 µM. An outline of the steps: as §3
The next experiment relates to JEG-3. Described as above. As to conditions: Gynecologic cancer cell panel viability, ATPlite luminescence, 48 h; series mostly up to 57.5 µM. An outline of the steps: as §3
A further experiment has as its system OV90. Described as above. As to conditions: Gynecologic cancer cell panel viability, ATPlite luminescence, 48 h; series mostly up to 57.5 µM. An outline of the steps:
as §3

The test system of the next experiment is PA-1. The experiment is described as above. As to conditions: Gynecologic cancer cell panel viability, ATPlite luminescence, 48 h; series mostly up to 57.5 µM. An outline of the steps:
as §3

Another experiment deals with KB-3-1. Description: Cytotoxic Profiling of Annotated Libraries Using Quantitative High-Throughput Screening (AID 1296008). Further: nearly all actives have a fitted effect of over 60% in size. Further: potency means the concentration at half of the fitted maximal effect. On max response: on the % scale 0 is the no-effect control and ±100 the full control effect. As to conditions: Five cell lines viability, CellTiter-Glo ATP luminescence, 48-72 h; max response: hits give low values. Summed up:
as §1

The subject of experiment [4] is NIH3T3. Description: qHTS assay to identify novel small-molecules to repurpose for Merkel cell carcinoma treatment (AID 1296009). Further: nearly all actives have a fitted effect of over 60% in size. Particulars: MCC and control cell lines, CellTiter-Glo viability, 72 h; series mostly up to 44.8 µM. Summed up:
as §2

Results filed as inconclusive are left out. A number with no mark means an inactive call. Active and inactive are the calls of the source. The call rests on the fitted dose curve; in most records, active means well fitted curve in the direction sought with a large enough effect; inconclusive means small, poorly fitted or top-dose-only effect, or another doubt; inactive means no such curve, though single readings can be large; an effect the other way counts as inactive or inconclusive.

As for `CN(C)C(=O)C(=O)c1cn(C)c2cc(Cl)c(C(=O)N3CCC(Cc4ccc(F)cc4)CC3)cc12`, the max response in the experiment on CRL-7250 was -5.29%; with NIH3T3 [2], 1.98%. The compound was classed as inactive in the experiment with HaCat [1] and with HACAT [3]. The Potency entry in the experiment on C33A, with CAOV3, in the experiment on CASKI, in the experiment with Es-2, in the experiment on HeLa and with Hek293T was “inactive” each time. Besides, the Potency entry in the experiment with JEG-3, with OV90 and in the experiment on PA-1 was “inactive” throughout.

With `O=C(NCCCN1CCOCC1)c1cnn2c(-c3ccccc3)cc(-c3ccccc3)nc12`, the max response with CRL-7250 is -7.62%; in the experiment with HaCat [1] it was -15.4%; in the experiment with NIH3T3 [2] it was -12.1%. Moreover, the Potency result in the experiment on C33A, in the experiment with CASKI, in the experiment with Es-2, in the experiment with HeLa, with Hek293T and with JEG-3 was “inactive” in each case. In addition, the Potency result in the experiment with OV90 is “inactive”.

Turning to `C=C(C(=O)OC[C@H]1O[C@@H](OC(=O)/C=C/c2ccccc2)[C@H](O)[C@@H](O)[C@@H]1O)C(O)CO` (some centres undefined), the max response in the experiment on CRL-7250 is -9.26%; with KB-3-1 it was -8.71%; with NIH3T3 [2], 1.83%. Also, the Potency entry with C33A, in the experiment on CAOV3, in the experiment on CASKI, with Es-2, in the experiment with HeLa and in the experiment on Hek293T was “inactive” each time. In addition, the Potency entry in the experiment with JEG-3, with OV90 and in the experiment with PA-1 was “inactive” in each case.

Regarding `Cc1noc(C)c1-c1cc(O)cc(C(O)c2ccccc2)c1` (centres undefined), the Potency is 7.31 µM (active) in the experiment on CRL-7250 and 10.3 µM (active) with NIH3T3 [2]. For the same compound, in the experiment on HaCat [1], the max response is -28.1%. Also, the Potency entry in the experiment on C33A, in the experiment with Hek293T, in the experiment with JEG-3 and in the experiment on OV90 was “inactive” each time.

Take `O=C(NNc1nc2cc(F)ccc2n2cccc12)c1cnccn1`: the Potency is 1.3 µM (active) with CRL-7250; 3.26 µM (active) in the experiment with HaCat [1]; 4.11 µM (active) in the experiment with NIH3T3 [2]; 7.08 µM (active) in the experiment on Es-2; 3.55 µM (active) with Hek293T; 5.01 µM (active) in the experiment with OV90. Moreover, the Potency with PA-1 is 3.55 µM (active). Moreover, the Potency entry in the experiment on CASKI, with HeLa and in the experiment on JEG-3 was “inactive” throughout.

Consider `CCOc1cc(C(C)(C)C)ccc1C1=NC(C)(c2ccc(Cl)cc2)C(C)(c2ccc(Cl)cc2)N1C(=O)N1CCN(CCCS(C)(=O)=O)CC1` (centres undefined), for which the Potency in the experiment with CRL-7250 was 5.17 µM (active); in the experiment on HaCat [1] it was 20.6 µM (active); with NIH3T3 [2], 9.2 µM (active); in the experiment on PA-1, 6.31 µM (active). For the same compound, the Potency result in the experiment on C33A, in the experiment with Es-2, in the experiment with HeLa, in the experiment with Hek293T, with JEG-3 and in the experiment with OV90 was “inactive” in each case.

Regarding `COc1cccc(NCCC2(c3ccccc3)CC(C)(C)OC(C)(C)C2)c1`, the max response in the experiment with CRL-7250 is -3.59%; in the experiment on KB-3-1, -14.2%; in the experiment on NIH3T3 [2], -25%. Moreover, the Potency entry in the experiment with C33A, with CAOV3, in the experiment with CASKI, in the experiment with Es-2, in the experiment on HeLa and in the experiment on Hek293T was “inactive” in each case. The Potency entry in the experiment on OV90 and in the experiment on PA-1 was “inactive” throughout.

With `NC(=O)CCCSc1nc(N)nc(-c2c(Cl)cc3c4c(cccc24)COC3)n1`, the Potency was 1.46 µM (active) in the experiment on CRL-7250; 0.291 µM (active) with HaCat [1]; 0.731 µM (active) in the experiment on NIH3T3 [2]; 0.891 µM (active) in the experiment with C33A; 0.708 µM (active) with OV90; 0.891 µM (active) in the experiment with PA-1. In the experiment on HeLa, the Potency entry is “inactive”.

Regarding `O=C(NCCN1CCC(n2c(=O)[nH]c3ccccc32)CC1)c1cc2cc(F)ccc2[nH]1`, the max response in the experiment on CRL-7250 is 4.31%; in the experiment with KB-3-1, 1.32%. The result with NIH3T3 [2] was inactive. Besides, the Potency result in the experiment with NIH3T3 [4], in the experiment with C33A, in the experiment with CASKI, in the experiment on Es-2, in the experiment on HeLa and in the experiment with Hek293T was “inactive” each time. The Potency entry in the experiment on JEG-3, in the experiment with OV90 and with PA-1 was “inactive” each time.

Turning to `O=C(O)CSc1cc(NS(=O)(=O)c2ccc(Br)cc2)c2ccccc2c1O`, the Potency in the experiment with CRL-7250 is 23.1 µM (active). Moreover, the result in the experiment with HaCat [1] and in the experiment with HACAT [3] was inactive. Moreover, the Potency result with C33A, in the experiment with CASKI, with Es-2, with Hek293T and in the experiment with OV90 was “inactive” each time.

Regarding `O=C(CNC(=O)c1cccc(C(F)(F)F)c1)N[C@@H]1CCN(Cc2ccc(Cl)cc2)C1`, the max response in the experiment on CRL-7250 was -11.8%; in the experiment on KB-3-1 it was -17%; with NIH3T3 [2], -1.44%. Moreover, the Potency entry in the experiment on C33A, in the experiment with CAOV3, with CASKI, in the experiment with HeLa, in the experiment with Hek293T and in the experiment on JEG-3 was “inactive” throughout. Besides, the Potency result with OV90 and in the experiment with PA-1 was “inactive” throughout.

With `COc1ccc2nc3n[nH]c(C)c3c(NCCOCCO)c2c1`, the results for the max response in the experiment on CRL-7250, in the experiment with KB-3-1 and in the experiment with NIH3T3 [2] were 4.22%, 2.11% and 2.85%, respectively. For the same compound, the Potency result in the experiment with C33A, with CAOV3, in the experiment on CASKI, with Es-2, with Hek293T and in the experiment with JEG-3 was “inactive” each time. For the same compound, in the experiment on OV90, the Potency result was “inactive”.

Take `C[C@@H](Nc1ncnc2[nH]c(-c3ccc(O)cc3)cc12)c1ccccc1`: the max response in the experiment with CRL-7250 is -9.15%. For the same compound, the Potency in the experiment with HaCat [1] is 0.82 µM (active); with NIH3T3 [2] it was 14.6 µM (active); in the experiment with CASKI it was 22.4 µM (active). In addition, the Potency result with Es-2, in the experiment on Hek293T, in the experiment with JEG-3, with OV90 and in the experiment on PA-1 was “inactive” throughout.

`Nc1nccc(-c2c(-c3ccc(F)cc3)ncn2C2CCCCC2)n1`: the max response was -18.7% in the experiment on CRL-7250 and -18.1% with KB-3-1. Besides, the Potency in the experiment on NIH3T3 [2] is 16.4 µM (active). Moreover, the Potency entry in the experiment with C33A, in the experiment on CAOV3, with CASKI, in the experiment on Es-2, with HeLa and with JEG-3 was “inactive” throughout.

Turning to `Cc1ccnn1-c1ccc(C(=O)N2CCN(S(=O)(=O)c3ccc(Cl)c(C(F)(F)F)c3)CC2)cc1`, the call in the experiment with CRL-7250 was inactive. In addition, the results for the max response with KB-3-1 and in the experiment on NIH3T3 [2] were -18.8% and -5.12%, respectively. For the same compound, the Potency entry in the experiment with C33A, in the experiment on CAOV3, with CASKI, in the experiment with Es-2, in the experiment on HeLa and in the experiment with Hek293T was “inactive” each time. Also, the Potency result in the experiment with JEG-3, in the experiment with OV90 and with PA-1 was “inactive” in each case.

In the case of `COc1ccc(NC(=O)c2ccc(C(=N)N(C)C)cc2)c(C(=O)Nc2ccc(Cl)cn2)c1`, the max response was 3.5% in the experiment with CRL-7250 and -16.4% with HaCat [1]. Also, the Potency entry with C33A, in the experiment on CAOV3, with CASKI, in the experiment on Es-2, with HeLa and in the experiment with Hek293T was “inactive” in each case. In addition, the Potency result in the experiment on JEG-3, in the experiment with OV90 and in the experiment with PA-1 was “inactive” in each case.

As for `CC1(NC(=O)c2ccc(C#Cc3cccc(F)c3)cn2)COC1`, the max response in the experiment with CRL-7250 is 4.8%; in the experiment with KB-3-1, -5.29%; with NIH3T3 [2] it was -3.45%. Also, the Potency result with C33A, in the experiment on CAOV3, in the experiment with CASKI, with Es-2, in the experiment on HeLa and in the experiment with Hek293T was “inactive” in each case. In addition, the Potency entry with JEG-3, in the experiment with OV90 and with PA-1 was “inactive” throughout.
